The campaign covered roughly 63,000 compounds. About 1,100 (1.7%) were called active. The full list was thinned out, with actives kept by preference. Measured potencies and affinities stand elsewhere. A number with no mark means an inactive call. No stated cut-off is given here; in the data, active means cytotoxicity above about 50%; inactive means the rest.
Experiment: cytotoxicity in HPDE-C7 cells, cell-based, fluorescence, HTS (AID 430);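 further: cells exposed to compound for 48 hours before viability readout; 0% = vehicle and 100% = reference cytotoxic drug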
Conditions: HPDE-C7 pancreatic duct cells viability, at 10 µM, stronger effect = higher value
Molecule `Cc1ccc(-c2nc3ccccc3o2)cc1NC(=O)c1ccc2c(c1)OCO2` has a cytotoxicity of -10%. In the case of `CCc1nccn1S(=O)(=O)c1ccc(C)c(C)c1`, the cytotoxicity is reported as 2.1%. In the case of `CCCOc1ccccc1C1CC(=O)NC2=C1C(=O)CCC2` (stereo not drawn), the cytotoxicity is reported as 47.3%. In the case of `CCOc1ccccc1N1CCN(Cc2cccc(OC)c2OC)CC1`, the cytotoxicity is reported as -10.5%. In the case of `CCSc1ncnc2c(C#N)c3n(c12)CCCCC3`, the cytotoxicity is reported as -13.6%. For `CCCn1c(NCc2ccco2)nc2ccccc21`, the cytotoxicity was 2%. For `COc1cc(-c2cc(OC)c3c(C)oc(C)c3c(=O)c2)ccc1O`, the cytotoxicity was 38%. For `CCCC(c1nnnn1Cc1ccc(F)cc1)N1CCN(C2CCCCC2)CC1` (stereo not drawn), the cytotoxicity was 10.8%. Molecule `O=S(=O)(c1ccccc1)N1CCN(Cc2ccccc2C(F)(F)F)CC1` has a cytotoxicity of -2.9%. With `Cc1ccc(C)c(N2CCN(C(c3ccncc3)c3nnnn3Cc3ccccc3)CC2)c1` (stereo not drawn) the cytotoxicity was 27.4%. With `O=S(=O)(Nc1ccc2c(c1)nc1n2CCN(Cc2ccccc2)C1)c1ccccc1` the cytotoxicity was 2.6%. With `Cn1c(N)c(C(=O)COC(=O)c2ccc3c(c2)OCCO3)c(=O)n(C)c1=O` the cytotoxicity was -1.5%. Molecule `Cc1oc(-c2ccc(Cl)cc2)nc1CN1CCC(C(=O)NCc2cccnc2)CC1` has a cytotoxicity of -28.8%. With `COC(=O)c1sc(NC(=O)Cc2cccs2)nc1C` the cytotoxicity was -9.1%. With `COc1cc(CO)cc(-c2cc(CO)cc(OC)c2OC)c1OC` the cytotoxicity was 4%. In the case of `O=C(Nc1cc(C(F)(F)F)ccc1N1CCOCC1)c1c(F)c(F)c(F)c(F)c1F`, the cytotoxicity is reported as 51% (active). For `COc1ccc(Nc2cc(=O)n(C3CCCCC3)c(=O)[nH]2)c(OC)c1`, the cytotoxicity was -11.4%. `Oc1c(CN2CCc3ccccc3C2)cc(Cl)c2cccnc12` showed a cytotoxicity of 7.8%. Molecule `Cc1nnc(SCCn2c(N3CCN(C)CC3)nc3c2c(=O)[nH]c(=O)n3C)s1` has a cytotoxicity of -9.1%. For `COC(=O)c1[nH]c2cc(OC)ccc2c1NC(=O)CCN1CCN(Cc2ccc3c(c2)OCO3)CC1`, the cytotoxicity was -20.7%. Work on `COc1ccc(-c2noc(CCC(=O)N3CCN(Cc4ccccc4)CC3)n2)cc1` yielded a cytotoxicity of -6.2%. For `Oc1ccc(-c2nc3cnccn3c2Nc2ccc3c(c2)OCCO3)cc1`, the cytotoxicity was 3.8%. Work on `CCc1ccc(S(=O)(=O)NCc2csc(-c3cccnc3)n2)s1` yielded a cytotoxicity of -5%. Molecule `CC(=O)OCC(=O)NCc1ccc2c(c1)OCO2` has a cytotoxicity of -32.4%. Molecule `O=C(c1ccccc1C(=O)N1CCN(c2ccc(F)cc2)CC1)N1CCN(c2ccc(F)cc2)CC1` has a cytotoxicity of 2.5%. `c1ccc(-c2ccc(OCCOCCn3cncn3)cc2)cc1` gave a cytotoxicity of -14.6%. `N#Cc1c(NCCO)nc(NCc2ccccc2)c2c1CCN(Cc1ccccc1)C2` gave a cytotoxicity of 34.2%. `CCSc1nc2c(c(=O)[nH]1)C(c1cccnc1)C(C(=O)OC)=C(C)N2` (stereo not drawn) gave a cytotoxicity of -19%. `CCc1ccc(C2CC(=O)N3CN(c4ccccc4)CSC3=C2C#N)cc1` (stereo not drawn) showed a cytotoxicity of -1.3%. In the case of `Cc1cc(C)c2c(c1)-c1c(ssc1=S)C(C)(C)N2C(=O)CSc1nncn1C`, the cytotoxicity is reported as 56.7% (active). In the case of `N=c1c2c(n(Cc3ccc(Cl)c(Cl)c3)c3c1CCC3)CCCC2`, the cytotoxicity is reported as 63.8% (active). `CC(C)Cc1cc(C(=O)NCc2cccs2)no1` gave a cytotoxicity of -21.1%. Work on `Cc1ccccc1-n1nnnc1-c1ccccc1` yielded a cytotoxicity of -2.5%. Molecule `O=C(NCc1ccco1)C(c1ccncc1)N(CCC1=CCCCC1)C(=O)Cn1nnc2ccccc21` (stereo not drawn) has a cytotoxicity of 1.6%. In the case of `Cc1ccc2[nH]c3c(c2c1)CCc1cn[nH]c1-3`, the cytotoxicity is reported as 43.6%. In the case of `Cc1nc(NC(=O)C2CC2)sc1C(=O)N1CCCCC1`, the cytotoxicity is reported as 11.8%. With `O=C(NCCc1c[nH]c2ccccc12)c1ccc(S(=O)(=O)NCc2ccco2)cc1` the cytotoxicity was 51.9% (active). For `CCOC(=O)c1[nH]c(C)c(C(=O)Nc2ccccc2C)c1C`, the cytotoxicity was 52.4% (active). In the case of `CC(=O)C(C)Oc1ccc2c3c(c(=O)oc2c1)CCCCC3` (stereo not drawn), the cytotoxicity is reported as -15.5%. For `N#Cc1nc(COc2ccc(-c3ccccc3)cc2)oc1NCc1cccnc1`, the cytotoxicity was 61.9% (active). Molecule `Cc1c(C(=O)OC2CCC(C)CC2)[nH]c2c1C(=O)CCC2` (stereo not drawn) has a cytotoxicity of -8.8%. In the case of `N#CC1=C2SCN(c3ccccc3)CN2C(=O)CC1c1cccs1` (stereo not drawn), the cytotoxicity is reported as -3.1%. `C=C(c1ccc(O)cc1)c1ccc(O)cc1` showed a cytotoxicity of -12.8%. Work on `CC(Sc1nnc(C2CCCCC2)n1N)C(=O)NCc1ccc2c(c1)OCO2` (stereo not drawn) yielded a cytotoxicity of 0.2%. Work on `Nc1nonc1C(=O)NCCNC(=O)c1ccccc1F` yielded a cytotoxicity of -4.8%. For `CC1CCCCN1CCn1cnc2c([nH]c3ccccc32)c1=O` (stereo not drawn), the cytotoxicity was -2.1%. With `CCN(C(C)=O)c1nnc(CSc2nc3ccccc3s2)s1` the cytotoxicity was 12.1%. Work on `Cc1ccc2c(n1)sc1c(N)ncnc12` yielded a cytotoxicity of 9.8%. `Cc1ccc(S(=O)(=O)Cn2nnnc2C(C(C)C)N2CCN(Cc3ccco3)CC2)cc1` (stereo not drawn) gave a cytotoxicity of -0.6%. `O=C(Cn1cnc2ccccc2c1=O)OCC(=O)c1ccc2c(c1)OCCO2` gave a cytotoxicity of 3%. For `Cc1ccc(-n2c3c(cc(C(=O)Nc4cccc(C)n4)c2=O)C(=O)CCC3)cc1`, the cytotoxicity was -27.7%. For `Cn1cc(/C=N/n2cnc3scc(-c4ccccc4)c3c2=O)c2ccccc21`, the cytotoxicity was 68.4% (active). Molecule `Cn1c(Cn2c(=O)sc3ccccc32)nnc1SCc1ccc(F)cc1` has a cytotoxicity of -3.2%. With `c1coc(CNc2nc3sc4c(c3c3ncnn23)CCCC4)c1` the cytotoxicity was -5.5%. `O=C(NC1CCS(=O)(=O)C1)c1ccccc1C(=O)c1ccccc1` (stereo not drawn) showed a cytotoxicity of -4.3%. `CC1(C)C(c2cccs2)=NC(c2ccccc2)N1O` (stereo not drawn) gave a cytotoxicity of -25.9%. In the case of `CSc1ccc(C2C(C#N)=C(N)Oc3c2ccc(=O)c2c(C)oc(C)c32)cc1` (stereo not drawn), the cytotoxicity is reported as -8.9%. In the case of `O=C(O)CC(c1ccc(Cl)cc1)N1C(=O)CCC1=O` (stereo not drawn), the cytotoxicity is reported as -2.8%. For `Oc1c(-c2cc(-c3ccco3)[nH]n2)ccc2ccccc12`, the cytotoxicity was 1.8%. Work on `Cn1cc(C(=O)NC2CCCCC2)c(=O)c2cc(S(=O)(=O)N3CCCC3)ccc21` yielded a cytotoxicity of 6.5%. `CC(C)N1CC=C2C(C#N)=C(N)C(C#N)(C#N)C(c3ccccc3)C2C1` (stereo not drawn) showed a cytotoxicity of 12.8%. With `COC(=O)CSc1ncnc2c1sc1nc(-c3ccco3)c3c(c12)CC(C)(C)OC3` the cytotoxicity was 15%. Work on `COC(=O)C1=C(C)NC(=O)CC1c1ccc(C(=O)OC)cc1` (stereo not drawn) yielded a cytotoxicity of 5.9%.
